Shown are actives, neighbours in structure and some others; about 2.4% of the full set was active somewhere.
D2 antag: antagonizes the human D2 dopamine receptor | P14416 | HEK293 TREx D2 cells, calcium flux, dopamine EC80 | inhibition, % at 10 µM | 340,000 compounds, 2% hits; in the data active = inhibition above about 30%; inactive = below that, where a call was filed; note: 0% is about no effect
Target sequence (P14416 whole entry, looked up): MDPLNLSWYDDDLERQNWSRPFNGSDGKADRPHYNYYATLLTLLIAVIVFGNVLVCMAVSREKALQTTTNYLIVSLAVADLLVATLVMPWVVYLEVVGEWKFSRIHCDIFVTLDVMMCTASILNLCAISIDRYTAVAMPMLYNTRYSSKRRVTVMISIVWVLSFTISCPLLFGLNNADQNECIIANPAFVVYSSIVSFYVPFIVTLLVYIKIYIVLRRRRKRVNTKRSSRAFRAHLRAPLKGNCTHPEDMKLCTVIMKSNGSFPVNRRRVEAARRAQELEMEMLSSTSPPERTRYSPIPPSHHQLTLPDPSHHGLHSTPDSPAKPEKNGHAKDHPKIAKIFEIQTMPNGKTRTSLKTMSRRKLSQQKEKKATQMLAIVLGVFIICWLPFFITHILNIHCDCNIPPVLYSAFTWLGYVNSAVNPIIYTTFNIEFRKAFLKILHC
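Measurement of antagonist activity uses fluorescent calcium dye in inducible HEK293 T-REx D2 cells: 10 s baseline, compound addition with 180 s read, EC80 dopamine addition with a further 180 s read.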
D2 PAM-1: human D2 receptor positive allosteric modulation. 360,000 compounds, 0.23% hits. DiscoveRx D2 beta-arrestin cells, luminescence, 90 min; 100% = 57 uM dopamine signal. potentiation, % (test concentration not listed). P14416; in the data active = potentiation above about 50%
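D2 cells co-treated with compound plus 50 nM dopamine (EC20) for 90 min at 37 deg C to detect potentiation. Beta-arrestin recruitment was read as enzyme-fragment luminescence after 1 h at ambient temperature. Full response was set by 57 uM dopamine.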
D2 PAM-2: positive allosteric modulators of human D2 dopamine receptor; P14416; HEK293 T-REx D2, calcium flux, EC20 dopamine potentiation; potentiation, % at 10 µM; 340,000 compounds, 0.34% hits; AID 485347;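 active = potentiation over 3 SD above the plate norm, cut at about 30% in these data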; note: 0% is about no effect
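Tetracycline-induced HEK293 T-REx cells force-coupled to calcium signalling expressed D2; compounds were pin-added after a 10 s baseline, read kinetically 180 s, then an EC20 dopamine challenge followed with a further 180 s calcium read.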
D2 ag-1: agonists of human D2 dopamine receptor (beta-arrestin). P14416. DiscoveRx PathHunter D2 beta-arrestin, luminescence, 90 min; 100% = 57 uM dopamine signal. activation, % (test concentration not listed). 360,000 compounds, 0.084% hits; in the data active = activation above about 40%
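Agonist mode: compounds alone added to overnight-plated D2 PathHunter cells for 90 min at 37 C, with 57 uM final dopamine (EC100) defining full response. Beta-arrestin recruitment detected by chemiluminescent reagent, read after 1 h at ambient temperature.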
D2 ag-2: activates the human D2 dopamine receptor | P14416 | HEK293 T-REx D2 cells, calcium flux agonist mode | activation, % at 2 µM | 340,000 compounds, 0.53% hits | AID 485358;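 active = activation over 3 SD above normal in the single-dose calcium agonist read, cut at about 30% in these data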; note: 0% is about no effect
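Tetracycline-induced HEK293 Trex cells with D2 receptor force-coupled to calcium signaling, plated overnight at 30 C and loaded with no-wash calcium dye. Calcium flux read kinetically for 180 s after compound addition; responses flag agonists.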
* hit, by the source's call.

Screening Cc1ccc(-n2nc(C(=O)N(C)Cc3ccccc3)c3c4ccccc4n(C)c3c2=O)cc1 returned D2 PAM-2 29 and D2 ag-2 -2.
For COc1ccc(CCNC(=O)CSc2nc3[nH]ncc3c(=O)n2-c2ccccc2OC)cc1OC the results were D2 antag 37*, D2 PAM-1 7, D2 PAM-2 9, D2 ag-1 -1 and D2 ag-2 3.
Cc1nc2ccc(S(=O)(=O)CCC(=O)Nc3ccc(C(C)C)cc3)cc2s1 was read as D2 PAM-2 -10 and D2 ag-2 0.
O=C(CN1CCN(S(=O)(=O)c2ccc(Br)s2)CC1)NCC1CCCCC1 was read as D2 PAM-1 -12 and D2 ag-1 4.
COc1ccc(-n2ncc(C(=O)Nc3cccc(C(F)(F)F)c3)c2C2CCN(C(=O)OC(C)(C)C)CC2)cc1 was read as D2 PAM-2 -6 and D2 ag-2 1.
Screening Cc1ccc(C(=O)O/N=C(\N)c2cccc([N+](=O)[O-])c2)cc1 returned D2 antag -5, D2 PAM-1 60*, D2 PAM-2 0, D2 ag-1 inconclusive and D2 ag-2 1.
`CCc1ccccc1N(C(=O)c1snc(C(N)=O)c1N)C(C(=O)NCC1CCCO1)c1ccc(C)o1` (configuration not stated) gave D2 antag 33*, D2 PAM-1 -1, D2 PAM-2 0, D2 ag-1 5 and D2 ag-2 1.
For CCOC(=O)c1cnc(-n2nc(C)cc2C)nc1NCCc1ccccc1 the results were D2 antag 34*, D2 PAM-1 -8, D2 PAM-2 -1, D2 ag-1 -4 and D2 ag-2 0.
`CC1CCc2sc(C(=O)N3CCC(C(N)=O)CC3)cc2C1` (configuration not stated) gave D2 antag 9, D2 PAM-1 -1, D2 PAM-2 -16, D2 ag-1 -1 and D2 ag-2 0.
For CCc1ccccc1N1C(=O)N(Cc2cccc(Cl)c2)c2ccccc2S1(=O)=O the results were D2 PAM-2 3 and D2 ag-2 0.
`Cc1nn(CC(C)C)c(Cl)c1C(=O)N(C)CC(=O)Nc1ccc(Cl)cc1` gave D2 PAM-1 -14 and D2 ag-1 -3.
Screening Cc1ccc(S(=O)(=O)n2c(C)nc3cc(C)ccc32)cc1 returned D2 antag -16, D2 PAM-1 0, D2 PAM-2 -5, D2 ag-1 3 and D2 ag-2 1.
Screening N/C(=N\OC(=O)c1ccco1)c1cccc(Br)c1 returned D2 antag 12, D2 PAM-1 23, D2 PAM-2 0, D2 ag-1 6 and D2 ag-2 0.
Screening O=C1C(Cl)=C(N2CCN(Cc3ccccc3)CC2)C(=O)N1c1ccccc1 returned D2 antag 37*, D2 PAM-1 -15, D2 PAM-2 -11, D2 ag-1 -3 and D2 ag-2 -1.
Screening Cn1c2c(c(=O)n(C)c1=O)C(c1ccccc1C(F)(F)F)CC(=O)N2 (configuration not stated) returned D2 PAM-2 3 and D2 ag-2 -2.
Screening COc1cccc(-c2nn(C)c3sc(C(=O)NCCCN(C)Cc4ccccc4)cc23)c1 returned D2 antag 33*, D2 PAM-1 -36, D2 PAM-2 -23, D2 ag-1 7 and D2 ag-2 -2.
COc1ccc(NS(=O)(=O)c2ccc(Oc3ncccn3)cc2)cc1 was read as D2 antag -3, D2 PAM-1 0, D2 PAM-2 46*, D2 ag-1 1 and D2 ag-2 1.
For CC(C)OCCCNc1ncnc2sc3c(c12)CCCC3 the results were D2 PAM-2 -1 and D2 ag-2 -1.
For Cc1ccc(CN2CCCn3nc(C(=O)NCCc4cccc(C)c4)cc3C2=O)cc1 the results were D2 PAM-2 0 and D2 ag-2 2.
`O=C(O)CCSc1nc(C(F)(F)F)cc(=O)n1-c1ccccc1` gave D2 antag 33*, D2 PAM-1 -9, D2 PAM-2 7, D2 ag-1 -2 and D2 ag-2 0.
Cc1cccc(CSc2ncccc2C(=O)O)c1 was read as D2 antag -20, D2 PAM-1 -3, D2 PAM-2 5, D2 ag-1 1 and D2 ag-2 1.
O=C(OC(c1ccccc1)c1nccc2ccccc12)c1cc([N+](=O)[O-])cc([N+](=O)[O-])c1 (configuration not stated) was read as D2 antag 3, D2 PAM-1 81*, D2 PAM-2 11, D2 ag-1 inconclusive and D2 ag-2 -1.
For CCc1cc2c(=O)oc(-c3ccc(Br)cc3)nc2s1 the results were D2 antag 33*, D2 PAM-1 -6, D2 PAM-2 11, D2 ag-1 -3 and D2 ag-2 -1.
C#CCNC(=O)c1csc([C@@H]2O[C@H](CO)[C@@H](O)[C@H]2O)n1 was read as D2 PAM-1 0 and D2 ag-1 -4.
For O=C(Nc1cccnc1)C1COc2ccccc2O1 (configuration not stated) the results were D2 antag 20, D2 PAM-1 -16, D2 PAM-2 41*, D2 ag-1 -2 and D2 ag-2 0.
Screening Cc1ccc(NC(=O)CSc2nc3[nH]c(=O)cc(O)c3s2)c(Br)c1 returned D2 antag 59*, D2 PAM-1 0, D2 PAM-2 24, D2 ag-1 -3 and D2 ag-2 -1.
CC(=O)N1c2ccc(S(=O)(=O)NCCC(=O)N3CCC(C)CC3)cc2CC1C (configuration not stated) was read as D2 antag -7, D2 PAM-1 -9, D2 PAM-2 -2, D2 ag-1 2 and D2 ag-2 -1.
`CCN(CC)CCOC(=O)c1ccc(NC(=O)Cn2ncc3c2-c2cc(C)ccc2OC3)cc1` gave D2 ag-2 0.
COc1ccc(C2Nc3ccccc3C(=O)N2c2ccccc2)cc1CN1CCOCC1 (configuration not stated) was read as D2 antag 30*, D2 PAM-1 -13, D2 PAM-2 -1, D2 ag-1 4 and D2 ag-2 0.
`CCCS(=O)(=O)NCCc1sc2nc(-c3ccc(F)cc3)nn2c1C` gave D2 PAM-2 -10 and D2 ag-2 1.
Screening O=C1C2CCCCN2C(=O)N1CCCCN1CCN(c2cccc(Br)c2)CC1 (configuration not stated) returned D2 antag 87*, D2 PAM-1 -1, D2 PAM-2 -26, D2 ag-1 -1 and D2 ag-2 40*.
`O=C(Nc1ccc2c(c1)OCO2)NC1CCN(Cc2ccccc2)CC1` gave D2 antag 46*, D2 PAM-1 -16, D2 PAM-2 -33, D2 ag-1 -5 and D2 ag-2 0.
For O=C(COc1ccccc1Cl)OCc1cc(=O)n2nc(C3CCCCC3)sc2n1 the results were D2 PAM-2 -7.
